Measurements published in PubChem BioAssay (NCATS).
Inconclusive results are not listed. A call without a number means that no potency is given here. Unmarked numbers belong to inactive results. Activity calls are given as the source filed them. The call rests on the fitted dose curve; in most records, active means well fitted inhibition curve with a large enough effect; inconclusive means small, poorly fitted or top-dose-only effect; inactive means flat fitted curve, though single readings scatter.

Legend:
[1] = qHTS profiling for inhibitors of Plasmodium falciparum proliferation (AID 504749); on all read-outs here: nearly all actives have a fitted effect of over 60% in size; settings: P. falciparum in erythrocytes, SYBR Green DNA, 72 h; for activity, negative = inhibition: at 28.7 µM (top of the series)
Method in brief: (§1)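 Three-day growth assay of blood-stage parasites in erythrocytes (0.3% parasitemia, 2.5% hematocrit) at 37 C, 5% CO2, quantified by SYBR Green DNA staining after overnight detergent lysis.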

3D7 = assay: as above; settings: P. falciparum in erythrocytes, SYBR Green DNA, 72 h; series mostly up to 28.7 µM
Method in brief: as §1

7G8 = assay: as above; settings: P. falciparum in erythrocytes, SYBR Green DNA, 72 h; series mostly up to 28.7 µM
Method in brief: as §1

C2A = assay: as above; settings: P. falciparum in erythrocytes, SYBR Green DNA, 72 h; series mostly up to 28.7 µM
Method in brief: as §1

CP185 = assay: as above; settings: P. falciparum in erythrocytes, SYBR Green DNA, 72 h; series mostly up to 28.7 µM
Method in brief: as §1

CP192 = assay: as above; settings: P. falciparum in erythrocytes, SYBR Green DNA, 72 h; series mostly up to 28.7 µM
Method in brief: as §1

AA1029 = assay: as above; settings: P. falciparum in erythrocytes, SYBR Green DNA, 72 h; series mostly up to 28.7 µM
Method in brief: as §1

CP191 = assay: as above; settings: P. falciparum in erythrocytes, SYBR Green DNA, 72 h; series mostly up to 28.7 µM
Method in brief: as §1

CP194 = assay: as above; settings: P. falciparum in erythrocytes, SYBR Green DNA, 72 h; series mostly up to 28.7 µM
Method in brief: as §1

AS120 = assay: as above; settings: P. falciparum in erythrocytes, SYBR Green DNA, 72 h; series mostly up to 28.7 µM
Method in brief: as §1

ATS189 = assay: as above; settings: P. falciparum in erythrocytes, SYBR Green DNA, 72 h; series mostly up to 28.7 µM
Method in brief: as §1

ATS95 = assay: as above; settings: P. falciparum in erythrocytes, SYBR Green DNA, 72 h; series mostly up to 28.7 µM
Method in brief: as §1
Potency means the concentration at half of the fitted maximal effect.

Row | Structure (SMILES) | activity, negative = inhibition ([1]; parasite line A) [%] | Potency (3D7) | Potency (7G8) | Potency (C2A) | Potency (CP185) | Potency (CP192) | activity, negative = inhibition ([1]; parasite line B) [%] | Potency (AA1029) | Potency (CP191) | Potency (CP194) | Potency ([1]; parasite line A) | Potency (AS120) | Potency (ATS189) | Potency (ATS95)
1 | N[C@@H](Cc1cc(I)c(Oc2ccc(O)c(I)c2)c(I)c1)C(=O)O | -3.92 | inactive | 12.6 µM (active) | inactive | inactive | inactive | – | – | – | – | – | – | – | –
2 | CC(C)CCCCCCc1ccc(O)cc1 | – | inactive | 8.91 µM (active) | inactive | inactive | inactive | -29 | inactive | inactive | inactive | – | – | – | –
3 | Nc1ccc(N=Nc2ccccc2)c(N)n1 | – | inactive | inactive | – | inactive | inactive | – | inactive | – | inactive | 10 µM (active) | inactive | inactive | inactive
4 | CC(=O)c1ccc2c(c1)N(CCCN1CCN(CCO)CC1)c1ccccc1S2 | – | – | 7.08 µM (active) | – | 10 µM (active) | – | – | 8.91 µM (active) | 11.2 µM (active) | – | – | – | – | –
5 | O=c1n(CC2CO2)c(=O)n(CC2CO2)c(=O)n1CC1CO1 (stereo not drawn) | – | – | 12.6 µM (active) | – | – | – | -29.5 | – | – | – | – | inactive | inactive | –
6 | CCN(CC)CCC(=O)N1c2ccccc2Sc2ccc(Cl)cc21 | – | – | 8.91 µM (active) | – | – | inactive | – | – | – | – | – | – | inactive | –
7 | O=C(Nc1ccc(O)cc1)c1ccccc1O | 12.3 | inactive | – | inactive | inactive | inactive | – | inactive | inactive | inactive | – | – | inactive | inactive
8 | CNC(=O)c1c(I)c(C(=O)NCC(=O)Nc2c(I)c(C(=O)O)c(I)c(C(=O)NCCO)c2I)c(I)c(N(C)C(C)=O)c1I | – | inactive | inactive | inactive | inactive | inactive | 2.12 | inactive | inactive | inactive | – | inactive | inactive | inactive
9 | CN(C)C(=O)CCSC(SCCC(=O)O)c1cccc(/C=C/c2ccc3ccc(Cl)cc3n2)c1 (stereo not drawn) | – | – | 8.91 µM (active) | – | – | inactive | – | – | – | – | – | 10 µM (active) | – | –
10 | NC(N)=NCC1COc2ccccc2O1 (stereo not drawn) | – | inactive | – | – | inactive | inactive | – | – | – | – | – | inactive | inactive | inactive
11 | OC1OC[C@@H](O)[C@H](O)[C@@H]1O (stereo partly drawn) | -2.48 | inactive | inactive | inactive | inactive | inactive | – | inactive | inactive | inactive | – | inactive | inactive | inactive
12 | O=C1c2ccccc2C(=O)C1c1ccc(Cl)cc1 | 10.7 | inactive | inactive | inactive | inactive | inactive | – | inactive | inactive | inactive | – | inactive | inactive | inactive
13 | CCCC(CCC)C(=O)OC1C[C@H]2CC[C@@H](C1)[N+]2(C)C (stereo partly drawn) | – | – | 11.2 µM (active) | – | – | – | – | 11.2 µM (active) | – | – | 5.62 µM (active) | – | – | –
14 | Cc1cc(-c2ccc(N=Nc3c(S(=O)(=O)O)cc4cc(S(=O)(=O)O)cc(N)c4c3O)c(C)c2)ccc1N=Nc1c(S(=O)(=O)O)cc2cc(S(=O)(=O)O)cc(N)c2c1O | – | inactive | – | inactive | – | inactive | – | inactive | inactive | – | – | 14.1 µM (active) | – | inactive
15 | c1ccc2c(c1)Sc1ccccc1N2CCN1CCCC1 | – | 11.2 µM (active) | 7.08 µM (active) | – | 10 µM (active) | – | – | 7.94 µM (active) | – | 13.5 µM (active) | – | 7.08 µM (active) | 8.91 µM (active) | 8.91 µM (active)
16 | Cn1c(=O)c2c(ncn2CCOC(=O)C(C)(C)Oc2ccc(Cl)cc2)n(C)c1=O | -0.561 | inactive | inactive | – | – | inactive | – | – | – | inactive | – | – | – | –
17 | OC/C=C/c1ccccc1 | -0.356 | inactive | inactive | inactive | inactive | inactive | – | inactive | inactive | inactive | – | inactive | inactive | inactive
18 | CC(=O)Nc1ccc(NC(=S)NC(=O)c2ccc(C(C)(C)C)cc2)cc1 | – | 11.2 µM (active) | 8.91 µM (active) | inactive | inactive | inactive | -2.21 | – | inactive | inactive | – | inactive | inactive | –
19 | CN1CCCC(CN2c3ccccc3Sc3ccccc32)C1 (stereo not drawn) | – | inactive | 11.2 µM (active) | – | – | inactive | – | 10 µM (active) | – | – | – | 12.6 µM (active) | – | –
20 | C/C(=C\C(=O)OCCCCCCCCC(=O)O)C[C@@H]1OC[C@H](C[C@@H]2O[C@H]2[C@@H](C)[C@H](C)O)[C@@H](O)[C@H]1O | – | – | – | – | – | – | – | – | – | 0.135 µM (active) | – | – | – | –
21 | CCOC(=O)Cc1ccc(-c2ccccc2)cc1 | 8.04 | inactive | inactive | inactive | inactive | – | – | – | – | inactive | – | inactive | inactive | inactive
22 | O=P(O)(O)OP(=O)(O)O | -13.9 | inactive | 10 µM (active) | inactive | inactive | inactive | – | – | inactive | inactive | – | – | – | inactive
23 | CC(=O)Oc1cccc2c1C(=O)c1c(OC(C)=O)cc(C(=O)O)cc1C2=O | – | inactive | inactive | inactive | inactive | inactive | -5.47 | inactive | inactive | inactive | – | inactive | inactive | inactive
24 | CC(CN(C)C)CN1c2ccccc2Sc2ccc(C(F)(F)F)cc21 (stereo not drawn) | – | inactive | 10 µM (active) | – | – | inactive | – | – | 8.91 µM (active) | – | 11.2 µM (active) | 11.2 µM (active) | – | –
25 | COc1ccc2nc(NC(=O)Nc3ccccc3)sc2c1 | – | – | 10 µM (active) | inactive | inactive | inactive | 5.72 | inactive | inactive | inactive | – | – | inactive | inactive
